Pf growth 48h: P. falciparum growth inhibition at 48 hours (one generation). Potency, µM (series often up to 28.7 µM), inactives show at the top dose activity change, negative = inhibition, usual class: inhibitors. P. falciparum luciferase growth in erythrocytes, 48 h. actives 5.9% (n = 310,000); note: potency is the fitted concentration of half-maximal effect; % is set by controls: 0 for no effect and ±100 for the full control effect
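Growth was read as firefly luciferase luminescence after a 48 h, 37 C, 5% CO2 exposure of compounds to reporter-bearing P. falciparum cultures (0.1% parasitemia, 2% hematocrit final) in Albumax-supplemented RPMI 1640.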
Shiga inhibitor: inhibitors of Shiga toxin in Vero cells; Vero cells, Shiga toxin protein synthesis inhibition reporter; inhibition, % at 38.7 µM; actives 9.2% (n = 290,000); in the data active = inhibition mostly above about 28%, no sharp cut-off; inactive = mostly below about 43%; note: 0% is about no effect
Pf growth 96h: P. falciparum growth inhibition at 96 hours; Potency, µM (top dose mostly 28.7 µM), for inactives: top-dose activity change, negative = inhibition, hits mostly inhibitors; actives 6.9% (n = 320,000); P. falciparum luciferase reporter growth, 96 h; AID 504834; note: potency is the fitted concentration of half-maximal effect; % is set by controls: 0 for no effect and ±100 for the full control effect
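Two parasite generations (96 h, 37 C, 5% CO2) of compound exposure in infected erythrocytes (0.05% parasitemia, 2% hematocrit). Luciferase-reporter P. falciparum; decreased luminescence indicates inhibited growth, aimed at apicoplast-acting delayed death.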
CHX counter: affects cycloheximide protein synthesis inhibition readout, counter-screen; actives 12% (n = 300,000); cell reporter, cycloheximide protein synthesis inhibition counterscreen; AID 2314; max response, %; in the data active = max response mostly above about 13%, no sharp cut-off; inactive = mostly below about 14%; note: read at 38.3 µM for the half of the compounds with a filed dose; 0% is about no effect
Numbers without * were called inactive; ? = inconclusive; . = no result shown; [ ] = dose if it differs, or a comment. Hits are enriched below; roughly 21% of the tested compounds scored in any of these assays. Unless noted, calls come from the whole dose curve; as a rule, active = well fitted inhibition curve with a large enough effect; inconclusive = small, poorly fitted or top-dose-only effect, or another doubt; inactive = no such curve, though single readings can be large or run the other way.

SMILES | Pf growth 48h | Shiga inhibitor | Pf growth 96h | CHX counter
O=C1CCC(C(=O)OCc2nnc(-c3ccccc3)o2)=NN1 | 60% | . | 29% | .
CCCc1ccc(C#N)c(SC2CC(=O)N(c3ccc(OC)cc3)C2=O)n1 (stereo not drawn) | 25% | -26 | ? | 1
CC1(OC(=O)CCc2ccccc2)C(=O)C=C2C=C(c3ccc(C#N)cc3)N(C3CC3)C=C2C1=O (stereo not drawn) | 13µM* | -14 | ? | -4
COc1ccc(/C=C(\NC(=O)c2ccccc2)C(=O)N2CCC(C)CC2)cc1 | 13µM* | . | -65% | .
CCc1nnc(NC(=O)CCN2C(=O)/C(=C/c3cc(OC)c(OC)c(OC)c3)SC2=S)s1 | -4% | 3 | 27% | 13
Cc1ccc(C(=O)N2CCCc3ccccc32)c(F)c1F | -19% | . | ? | 10
CC(NC(=O)c1cc(S(=O)(=O)N(C)C)ccc1Cl)c1ccc(-n2ccnc2)cc1 (stereo not drawn) | -15% | -32 | -20% | -4
CCCC(=O)Nc1c(-c2ccccc2)c(=O)c(C)nn1-c1ccc(C)cc1 | -2% | -1 | -33% | 0
COc1ccc(C(=O)C2=NN(C(C)=O)CC2c2ccco2)cc1 (stereo not drawn) | 8% | 9 | -22% | 1
CC(C)CCNC(=O)c1ccc2nc[nH]c2c1 | 39% | 52 | . | 24*
COc1ccc(-n2ncc3c2CC(C)(C)CC3NC(=O)C2=CC(=O)CC(C)(C)O2)cc1 (stereo not drawn) | ? | 19 | ? | 14
CCN(CC)Cc1cc(CCNC(=O)c2ccc(Cl)cc2)ccc1O | ? | 21 | . | 17*
CCOC(=O)N/N=C/c1ccc(Oc2ccccc2)cc1 | ? | 104* | ? | 41*
Cc1cc(CN2CCC(n3nccc3NC(=O)c3ccccc3Cl)CC2)cc(C)c1O | 10µM* | -3 | 9% | -2
CC(C)(C)C(=O)Nc1cccc(-c2nnc(-c3cccc(NC(=O)C(C)(C)C)c3)o2)c1 | 4.7µM* | 10 | ? | 1
Cc1cccc(NC(=O)C2CCCN2S(=O)(=O)c2ccc3c(c2)n(C)c(=O)c(=O)n3C)c1 (stereo not drawn) | 2% | -4 | 8.3µM* | -4
CN(C)c1ccc(/C=C2\N=C(C(C)(C)C)OC2=O)cc1 | 33% | -1 | 15% | 7
Fc1cc(F)c(C2SCCN2C(=S)Nc2cccc(C(F)(F)F)c2)c(F)c1 (stereo not drawn) | ? | 15 | 2.9µM* | -1
CC1Cc2ccccc2N1C(=O)CCS(=O)(=O)c1cccs1 (stereo not drawn) | 0% | 60* | ? | 33*
Cc1ccccc1C(=O)NNC(=S)Nc1cccc(C(F)(F)F)c1 | 13% | 27 | ? | 28*
Cc1[nH]c2ccccc2c1/C=C/c1nc2ccccc2c(=O)n1-c1ccc([N+](=O)[O-])cc1 | ? | 23 | ? | -1
S=C(Nc1ccccc1)Nc1nccs1 | ? | 99* | 7.4µM* | 29*
S=C(NCC1CCCO1)n1nnc2ccccc21 (stereo not drawn) | ? | -1 | ? | 31*
COc1ccc(OCC(=O)O/N=C(\N)c2ccc(OC)c(OC)c2)cc1 | -3% | 30 | ? | -1
CC(C)(C)c1ccc(NC(=O)CN2C(=O)NC(C)(C3CC3)C2=O)cc1 (stereo not drawn) | -7% | . | 10% | .
SMILES | Pf growth 48h | Shiga inhibitor | Pf growth 96h | CHX counter
COc1cc2c(cc1OC)CN(Cc1cc(=O)oc3c(C)c(C)ccc13)CC2 | -27% | 16 | 13µM* | 2
CC(C)(Oc1ccc(Cl)cc1)C(=O)NCc1ccc(S(N)(=O)=O)cc1 | -5%[5.75 µM] | -4 | ? | -4
O=C1CCC([N+](=O)[O-])C(c2ccc(Cl)c([N+](=O)[O-])c2)N1 (stereo not drawn) | 14% | 2 | ? | -3
O=C(Cn1ccc2ccccc2c1=O)NCCC(=O)N1CCN(c2cccc(Cl)c2)CC1 | . | 16 | 7.4µM* | -3
Cc1cc(C)cc(OCC(=O)OC(C)C(=O)Nc2ccc(Cl)cn2)c1 (stereo not drawn) | -22% | . | 9% | .
CCOC(=O)Cc1csc(Nc2ccc(Cl)cc2)n1 | 53% | 11* | 83% | 48*
Cc1cc(Cl)ccc1C(=O)C1CCCN(C(=O)c2cnsn2)C1 (stereo not drawn) | -8% | -2 | 9% | 8
Cc1ccc(C)c(/C=N/NC(=S)NC(C)C)c1 | ? | 5 | 13µM* | -2
CC(=O)c1cccc(NC(=O)CCc2nnc3ccc(N4CCOCC4)nn23)c1 | -11% | -13 | 10µM* | -1
O=C1C(=O)N(Cc2ccco2)C(c2cccs2)/C1=C(\O)c1cccc([N+](=O)[O-])c1 (stereo not drawn) | 0% | 6 | 3% | 1
CC(C)(C)C(=O)/C(=C/c1ccc(Cl)cc1)n1cncn1 | 15µM* | -12 | 136% | 3
COc1ccc(-n2nc([N+](=O)[O-])c(=NCCC3=CCCCC3)n2O)cc1 | -13% | 46 | ? | 32*
C=CCC(=O)NC1CC(C)(C)Cc2c1cnn2-c1ccc(C)cc1 (stereo not drawn) | -7% | 31 | ? | 5
O=c1cc(-c2ccccc2)oc2ccc(O)cc12 | 83% | 64* | 89% | 32*
Cc1ccc(CN(C)C(=O)CN2C(=O)NC(c3ccccc3)(c3ccccc3)C2=O)c(C)c1 | 13µM* | . | ? | .
Cc1ccc(C(CC(=O)c2ccco2)SCCO)cc1 (stereo not drawn) | 17% | 72* | 9% | 38*
Cc1ccc(N/C=C/C(=O)c2ccccc2)cc1Br | 259% | . | 260% | 54*
CN(C)/C=N/c1sc2c(c1C#N)CCC2 | 0% | 13 | . | 43*
COc1ccccc1NS(=O)(=O)c1ccc(N/N=C/c2ccccc2OCC(=O)O)c([N+](=O)[O-])c1 | ? | 15 | ? | 0
CC(C)(C)C(=O)Cn1c(=N)n(Cc2ccccc2Cl)c2ccccc21 | . | -14 | ? | -6
Cc1ccc(S(=O)(=O)Nc2ccc(O)c(Sc3ncn[nH]3)c2)cc1 | -3% | -10 | -21% | -3
O=C(CCc1nc2cccnc2n1Cc1ccccc1)NCCc1ccc(Cl)cc1 | ? | -4 | ? | -2
C#CCOCCOCCOCCNc1nc(N2CCN(C(=O)CCCCCCCCCCNC(=O)[C@H]([C@@H](C)CC)n3cc(CCCCCN)nn3)CC2)nc(N2CCN(C(=O)CCCCCCCCCCNC(=O)[C@@H]([C@H](C)CC)n3cc(CCCCCN)nn3)CC2)n1 | 3.3µM* | . | ? | .
O=c1c(-c2nn[nH]n2)coc2ccc(Cl)cc12 | 15% | -3 | 44% | -8
